# D2 PAM-1 – positively modulates the human D2 dopamine receptor allosterically; HEK293 T-REx D2, calcium flux, EC20 dopamine potentiation; potentiation, % at 10 µM; 0.34% of 340,000 active;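 active means potentiation over 3 SD above the plate norm, cut at about 30% in these data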; further: 0% is about no effect
# Target sequence (P14416 whole entry, looked up): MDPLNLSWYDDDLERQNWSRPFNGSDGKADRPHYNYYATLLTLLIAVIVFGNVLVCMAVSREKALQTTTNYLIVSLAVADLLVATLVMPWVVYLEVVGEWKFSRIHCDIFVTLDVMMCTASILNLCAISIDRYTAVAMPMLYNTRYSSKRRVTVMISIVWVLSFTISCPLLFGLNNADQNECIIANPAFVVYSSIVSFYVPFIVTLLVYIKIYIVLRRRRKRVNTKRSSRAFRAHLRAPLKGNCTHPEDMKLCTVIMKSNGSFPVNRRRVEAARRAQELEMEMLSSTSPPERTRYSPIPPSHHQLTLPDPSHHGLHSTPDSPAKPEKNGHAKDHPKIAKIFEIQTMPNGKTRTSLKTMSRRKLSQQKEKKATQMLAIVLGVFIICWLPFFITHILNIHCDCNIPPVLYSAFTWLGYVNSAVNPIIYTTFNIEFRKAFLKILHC
#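 Cells plated with tetracycline inducer and held overnight at 30 C; calcium dye loaded 30–90 min at room temperature; baseline taken, compound added and read 180 s; EC20 dopamine then added and read 180 s.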
# D2 antagonist – D2 dopamine receptor (human) antagonism; AID 485344; inhibition, % at 10 µM; HEK293 TREx D2 cells, calcium flux, dopamine EC80; 2% of 340,000 active; in the data active means inhibition above about 30%; inactive means below that, where a call was filed; further: 0% is about no effect
#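 Cells plated overnight at 30 C with tetracycline; no-wash calcium dye, 30–90 min RT; 10 s baseline; compound pinned; 180 s read; EC80 dopamine added; another 180 s read.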
# D2 ag-1 – agonists of human D2 dopamine receptor (beta-arrestin); P14416; DiscoveRx PathHunter D2 beta-arrestin, luminescence, 90 min; 100% = 57 uM dopamine signal; activation, % (no concentration beside the values); 0.084% of 360,000 active; in the data active means activation above about 40%; inconclusive means between about 15% and that limit
#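 Agonist mode: compounds alone added to overnight-plated D2 PathHunter cells for 90 min at 37 C, with 57 uM final dopamine (EC100) defining full response. Beta-arrestin recruitment detected by chemiluminescent reagent, read after 1 h at ambient temperature.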
# D2 PAM-2 – positive allosteric modulators of human D2 dopamine receptor | 0.23% of 360,000 active | potentiation, % (concentration not given with the values) | DiscoveRx D2 beta-arrestin cells, luminescence, 90 min; 100% = 57 uM dopamine signal; in the data active means potentiation above about 50%; inconclusive means mostly about 30% to 49%
#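 D2 cells co-treated with compound plus 50 nM dopamine (EC20) for 90 min at 37 deg C to detect potentiation. Beta-arrestin recruitment was read as enzyme-fragment luminescence after 1 h at ambient temperature. Full response was set by 57 uM dopamine.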
# D2 ag-2 – activates the human D2 dopamine receptor; P14416; activation, % at 2 µM; HEK293 T-REx D2 cells, calcium flux agonist mode; 0.53% of 340,000 active;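 active means activation over 3 SD above normal in the single-dose calcium agonist read, cut at about 30% in these data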; further: 0% is about no effect
#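 Agonism scored from kinetic calcium signal (1 read/sec, 180 s) following compound pin transfer, after a 10 s baseline. Cells: HEK293 Trex line expressing inducible D2 receptor coupled to calcium, dye-loaded after overnight culture at 30 C.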
# Active calls of the source: *; ? = inconclusive; nt = no result shown. An excerpt weighted towards active compounds, which were near 2.4% of everything screened.
SMILES,D2 PAM-1,D2 antagonist,D2 ag-1,D2 PAM-2,D2 ag-2
CC1(C)Cc2c(sc3nc(SCC(=O)NCc4ccco4)n(-c4ccccc4)c(=O)c23)CS1,-3.5,30.4*,0.8,-9.0,0.7
O=S(=O)([O-])CCC[n+]1c(/C=C\Nc2ccccc2)oc2ccc(-c3ccccc3)cc21,10.6,-2.7,nt,nt,52.1*
CCC1CCCCN1C(=O)COc1cc(=O)n(C)c2ccccc12 (centres undefined),-4.5,-16.3,-1.9,0.1,1.5
c1ccc(C2C3=C(CCCC3)Nc3ncnn32)cc1 (centres undefined),-1.7,31.5*,1.1,-4.3,0.4
CCCOc1ccc(NC(=O)CC2C(=O)N(c3ccc(Cl)cc3)C(=O)N2CCc2ccncc2)cc1 (centres undefined),nt,nt,nt,nt,-0.1
Cc1cc(C)n(CCc2nc3c4ccccc4nc(N4CCN(c5ccc(F)cc5)CC4)n3n2)n1,-6.3,nt,nt,nt,-0.3
CC(=O)c1cccc(OCC(O)CN2CCN(S(=O)(=O)c3c(F)cccc3F)CC2)c1 (centres undefined),4.4,-6.7,-3.6,-6.6,0.7
CCOc1ccc(NC(=O)CSc2cn(CC(=O)N3CCOCC3)c3ccccc23)cc1,1.7,nt,nt,nt,nt
O=C(NNC(=O)c1sccc1-n1cccc1)c1ccc(Cl)cc1,3.6,36.4*,-1.7,8.8,0.2
O=C(COC(=O)C1CCN(S(=O)(=O)c2cccs2)CC1)Nc1ccccc1Br,0.9,-27.7,12.2,-5.4,0.7
Cc1noc(C)c1C(=O)OC(C)C(=O)Nc1ccc(C(N)=O)cc1 (centres undefined),3.5,14.1,-3.3,-0.3,-0.2
COCCn1c(SCC(=O)NC(C)c2ccc(F)cc2)nc2ccccc21 (centres undefined),33.9*,13.6,-3.8,-5.9,-0.7
O=c1nc2s/c(=C\c3ccco3)c(=O)n2nc1Cc1ccc(F)cc1,6.2,35.3*,-0.4,-7.6,1.0
O=C(CCc1ccc(S(=O)(=O)N2CCOCC2)cc1)N/N=C/c1ccc(O)c(O)c1O,10.1,-3.2,?,82.1*,0.5
CN1CCN(CCC=C2c3ccccc3Sc3ccc(S(=O)(=O)N(C)C)cc32)CC1,-17.2,77.4*,1.2,-2.8,0.8
CCN(c1cccc(C)c1)S(=O)(=O)c1cc(Br)cc2c1N(C(C)=O)C(C)C2 (centres undefined),-2.9,nt,nt,nt,-0.6
CCC(C(=O)Nc1ccc2c(c1)OCCO2)n1nnc2ccccc2c1=O (centres undefined),-8.0,9.4,-2.0,11.1,0.0
COc1ccc(/C=C/C(=O)Nc2cccc(F)c2)cc1S(=O)(=O)N1CCOCC1,6.0,55.6*,0.3,-0.9,1.8
Cc1ccc([N+](=O)[O-])cc1N/C=C1\CCCCC1=O,11.0,51.8*,-2.2,-6.4,-0.6
CCc1ccc(NC(=O)c2ccc(F)c(S(=O)(=O)NCCc3ccc(OC)c(OC)c3)c2)cc1,-11.9,nt,nt,nt,1.0
CCc1nnc(NC(=O)CCC(=O)Nc2ccc(C)cc2)s1,-8.6,43.2*,-8.9,-10.9,1.0
Cc1ccc(S(=O)(=O)N2CCOCC2)cc1C(=O)N1CCOCC1,18.3,nt,-2.0,-2.7,nt
CC(C)N1CCc2c(sc(NC(=O)c3ccc(S(=O)(=O)N(C)C4CCCCC4)cc3)c2C(N)=O)C1,8.4,nt,nt,nt,2.2
COc1ccc(/C=N/NC(=O)COc2ccccc2-c2ccccc2)cc1,5.6,39.5*,-2.8,2.2,0.4
Cc1ccccc1C(=O)OCc1cc(=O)n2nc(C(C)C)sc2n1,-0.7,nt,nt,nt,-0.6
SMILES,D2 PAM-1,D2 antagonist,D2 ag-1,D2 PAM-2,D2 ag-2
CC(NC(=O)c1cccc(S(=O)(=O)N2CCN(Cc3ccccc3)CC2)c1)c1ccc(Cl)cc1 (centres undefined),-4.1,35.8*,-0.5,-7.7,0.9
O=C(CCc1ccc(S(=O)(=O)N2CCOCC2)cc1)N/N=C/c1ccc(F)cc1F,-5.7,-12.2,1.1,-6.7,0.2
CCOC(=O)C1(C)C=C(Nc2cccc(C)c2)C(=O)N1c1ccccc1 (centres undefined),-8.2,nt,nt,nt,-1.6
COc1ccc(SCCC(=O)NCc2ccncc2)cc1,-14.4,32.1*,0.8,1.2,-0.4
COc1cccc2sc(N(Cc3cccnc3)C(=O)C3CCCCC3)nc12,-11.3,nt,nt,nt,27.5
O=C(CN(CCN1CCOCC1)C(=O)Cn1nnc(-c2ccc(F)cc2)n1)NC1CCCCC1,6.0,70.6*,-4.0,-6.2,0.7
Cc1cc(C)cc(N=c2c([N+](=O)[O-])nn(-c3ccc(Cl)cc3)n2O)c1,1.9,0.7,11.9,?,0.1
CN(c1ccc(Cl)cc1)S(=O)(=O)c1nnc(NC(=O)C2CCCCC2)s1,7.4,nt,nt,nt,-0.4
CCOC(=O)c1c(C)oc2c1c(CN1CCN(CCO)CC1)c(O)c1ccccc12,6.7,-9.8,6.3,21.5,0.0
CC(OC(=O)Cn1c(C(F)(F)F)nc2ccccc21)C(N)=O (centres undefined),-5.6,39.9*,-1.6,-8.0,0.6
O=C(O)c1ccc(S(=O)(=O)c2ccc3c(c2)C(=O)N(NC(=O)c2ccc(O)cc2)C3=O)cc1,-5.2,-7.3,-1.0,-5.5,-0.1
Cc1nc(-c2cccc(NC(=O)Nc3ccc([N+](=O)[O-])cc3)c2)no1,nt,nt,nt,nt,4.6
O=C(Nc1ccccc1)Nc1ccccc1Br,0.8,41.6*,2.4,-3.8,-3.9
OCCCN1CCN(CCCOc2ccccc2-c2ccccc2)CC1,-29.3,53.3*,-4.5,-32.7,0.4
CCCCN(CC)CCNC(=O)CCn1cnc2onc(-c3ccc(F)cc3)c2c1=O,-11.8,nt,nt,nt,0.2
COc1ccc(OC)c(NC(=O)NCc2ccc(F)cc2)c1,-16.1,38.9*,-0.1,-18.2,0.8
CCc1cccc(NC(=O)C(c2ccccc2)N2Cc3ccccc3C2=O)c1 (centres undefined),3.5,nt,nt,nt,1.0
COc1ccc(CCN2CC(C(=O)NCCc3cccnc3)CCC2=O)cc1 (centres undefined),-5.8,31.6*,-2.7,-2.8,-1.0
CC(C)C(=O)Nc1sc2c(c1C(N)=O)CCN(Cc1ccccc1)C2,-18.3,25.6,-7.1,-12.0,2.6
O=C(Cn1nc2n(c1=O)-c1ccccc1SC2)N/N=C/c1cccs1,-20.6,41.4*,-2.6,-19.9,-0.4
Cc1[nH]c2ccccc2c1C(=O)CN1CCN(C/C=C/c2ccccc2)CC1,-30.3,80.3*,-6.0,-44.1,0.4
COc1ccc(-n2nc([N+](=O)[O-])c(=NCCC3=CCCCC3)n2O)cc1,-1.9,14.2,50.5*,74.2*,0.2
COc1ccc(-c2c(C#Cc3ccsc3)c3cc(-c4ccc5c(c4)OCCO5)ccc3n2C)cc1,nt,nt,-4.1,-2.4,nt
CC(=O)c1ccccc1OCC(O)CN1CCN(CCN2C(=O)c3cccc4cccc(c34)C2=O)CC1 (centres undefined),-23.0,36.3*,-2.1,-15.1,-1.7
Cc1cccc2sc(N(Cc3cccnc3)C(=O)c3cccs3)nc12,3.4,nt,nt,nt,0.2
COc1cc(/C=N/NC(=O)c2c(-c3ccccc3)noc2C)cc(OC)c1OC,-20.8,56.3*,7.3,8.4,-1.5
Fc1ccccc1N1CCN(c2ncnc3onc(-c4cccc(Cl)c4)c23)CC1,8.0,nt,nt,nt,0.7
Cc1ccc(C(=O)c2cn(Cc3ccc(F)cc3)c3nc(C)ccc3c2=O)cc1,nt,nt,nt,nt,-0.5
COc1ccc(C(=O)Nc2ccc(C(F)(F)F)n(C)c2=O)cc1,-6.0,9.3,0.7,-6.5,0.1
CCCCN(CC)CCCNC(=O)c1ccc2c(c1)NC(=O)CN2C,-8.6,nt,nt,nt,5.0

# Screening data (PubChem)
